# Screening results as filed in PubChem BioAssay.
# Sampled rows, rich in hits. Any-hit rate of the full collection: about 5.7%.
# JMJD2E inh: JMJD2E (human) inhibition; B2RXH2; JMJD2E catalytic domain, FDH-coupled NADH fluorescence (FDH is formaldehyde dehydrogenase); Potency, µM (doses to about 57.1 µM), inactives show at the top dose activity change, negative = inhibition, hits mostly inhibitors; 230,000 compounds, 1.6% hits; active means well fitted inhibition curve with a large enough effect, not every such curve was filed as active; inconclusive means small, poorly fitted or top-dose-only effect, or another doubt; inactive means no such curve, though single readings can be large or run the other way;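 further: potency means the concentration at half of the fitted maximal effect; 0% = wells with enzyme and -100% = buffer wells without enzyme; nearly all actives have a fitted effect of over 50% in size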
# BAZ2B inh: BAZ2B (human) inhibition; Q9UIF8; AlphaScreen BAZ2B-H3K14Ac peptide displacement; Potency, µM (series often up to 114 µM), for the others: top-dose activity change, negative = inhibition, actives largely listed as inhibitors; 360,000 compounds, 4.4% hits; AID 504333; further: potency means the concentration at half of the fitted maximal effect; on the % scale 0 is the no-effect control and ±100 the full control effect; nearly all actives have a fitted effect of over 60% in size
#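 Inhibition is scored as reduced AlphaScreen emission. The BAZ2B/b-H3(5-23)K14Ac complex (50 nM each) in PBS pH 7.4, 0.01% Tween-20 meets compound (up to 110 uM) for 30 min at RT before bead addition.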
# HP1b chromo inh: blocks HP1-beta chromodomain binding to methylated histone tails; P83916; AlphaScreen HP1-beta / biotin-H3K9me3 peptide binding; Potency, µM (top dose mostly 114 µM), for the others: at the top dose activity change, negative = inhibition, most hits filed as inhibitors; 390,000 compounds, 0.56% hits; AID 540317; further: potency means the concentration at half of the fitted maximal effect; nearly all actives have a fitted effect of over 70% in size
#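 HP1-beta protein (50 nM final) preincubated 30 min at room temperature with biotinylated H3(1-18)K9me3 peptide (50 nM) in PBS pH 7.4, 0.01% Tween-20, then compound added for 30 min. AlphaScreen streptavidin donor/nickel chelate acceptor beads (10 ug/mL final), 30 min dark, luminescence read.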
# JMJD2A Tudor: inhibitors of human JMJD2A Tudor domain; 390,000 compounds, 4.4% hits; AlphaScreen JMJD2A-Tudor / H3K4me3 peptide binding; O75164; Potency, µM (titrated, usually from 114 µM), without a hit: top-dose activity change, negative = inhibition, hits mostly inhibitors; further: potency means the concentration at half of the fitted maximal effect; on the % scale 0 is the no-effect control and ±100 the full control effect; nearly all actives have a fitted effect of over 50% in size
# L3MBTL1 inh: L3MBTL1 (human) inhibition | AlphaScreen L3MBTL1–H3K9me1 peptide binding | Potency, µM (titrated, usually from 57.1 µM), for inactives: at the top dose activity, negative = inhibition, usual class: inhibitors | 230,000 compounds, 0.66% hits; further: potency means the concentration at half of the fitted maximal effect; on the % scale 0 is the no-effect control and ±100 the full control effect; nearly all actives have a fitted effect of over 60% in size
#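 L3MBTL1 (50 nM) pre-complexed 30 min with biotinylated H3(1-15)K9me1 peptide (75 nM), then compounds added for 30 min at room temperature; AlphaScreen streptavidin donor/nickel chelate acceptor beads (10 ug/mL final) read after 30 min dark incubation.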
# PI5P4Ka inh: PI5P4K alpha (human) kinase inhibition | P48426 | PI5P4Kalpha enzyme, ADP-Glo luminescence, 60 min; stronger effect = lower value | max response, % | 330,000 compounds, 1.2% hits; active means max response of -50% or lower; inconclusive means between -30% and -50%; inactive means -30% or higher; further: value at the top dose of about 77 µM; on the % scale 0 is the no-effect control and ±100 the full control effect
# Target sequence (P48426 whole entry, looked up): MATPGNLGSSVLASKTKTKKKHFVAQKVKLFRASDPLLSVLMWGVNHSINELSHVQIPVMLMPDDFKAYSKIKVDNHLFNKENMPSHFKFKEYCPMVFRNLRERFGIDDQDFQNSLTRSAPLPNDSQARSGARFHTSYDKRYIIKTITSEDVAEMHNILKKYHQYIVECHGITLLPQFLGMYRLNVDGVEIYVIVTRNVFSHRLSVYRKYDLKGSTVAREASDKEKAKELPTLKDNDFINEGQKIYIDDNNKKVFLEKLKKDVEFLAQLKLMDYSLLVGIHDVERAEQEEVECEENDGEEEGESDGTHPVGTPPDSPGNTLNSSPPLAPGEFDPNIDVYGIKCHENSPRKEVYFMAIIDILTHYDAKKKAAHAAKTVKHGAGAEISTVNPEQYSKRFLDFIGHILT
#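 Reactions run in 0.038 M HEPES pH 7.4, 0.28 mM EGTA, 0.1% CHAPS and 5% DMSO, with PI5P4Kalpha, substrate, compound and 5 microM ATP final, one hour at room temperature. Readout is ADP-Glo luminescence.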
# Starred values were filed as active, the others as inactive; ? = inconclusive; . = not tested or not shown; [ ] = another dose, or the depositor's remark. Unless noted, the call rests on the fitted dose curve; in most records, active means well fitted inhibition curve with a large enough effect; inconclusive means small, poorly fitted or top-dose-only effect; inactive means no such curve, though single readings can be large or run the other way.
SMILES,JMJD2E inh,BAZ2B inh,HP1b chromo inh,JMJD2A Tudor,L3MBTL1 inh,PI5P4Ka inh
O=[N+]([O-])c1ccc(N2CCN(CC3CCCCC3)CC2)cc1,.,56µM*,?,18µM*,1%[2.29 µM],2
C[C@H]1Cc2c(COc3ccccc3)nc3c(c2CO1)CN(C(=O)C1CCCCC1)CC3,2%[11.4 µM],.,.,.,.,.
COc1ccc(S(=O)(=O)N(CC(=O)N2CCC(C)CC2)c2ccc(C)cc2)cc1,.,0%,24%,-6%,.,.
CCCCCCN1C[C@H](n2cc(-c3ccc(F)cc3)nn2)[C@@H](O)C[C@@H]1c1ccc(C)cc1,.,.,.,.,.,-2
Cc1ccccc1CSc1nc2cccnc2n1Cc1ccc(C(=O)NCCc2cccs2)cc1,.,-2%,41%,-18%,.,.
CCCCN(CC)CCCNC(=O)c1sc2nc(C)cc(C)c2c1-n1cccc1,.,10%,68%,-24%,.,.
COc1ccc(-n2cc(-c3ccc4c(c3)OCO4)n(CC(=O)Nc3cc(Cl)ccc3C)c2=O)cc1,.,89µM*,4%,-20%,.,.
O=C(NCc1noc2ccccc12)Nc1ccc(F)cc1F,.,9%,54%,-3%,.,.
CCN(CC)CCN1CCn2c3c(c4cc(C)ccc42)CCCC31 (configuration not stated),?,?,6%,56µM*,-11%,4
O=C1NC(=S)SC1=Cc1ccc(F)cc1,.,.,-3%,-31%,.,-71*
O=C1NC(=S)SC1=Cc1ccc(Cl)cc1,.,.,-26%,?,.,-51*
O=C(OCCCN1CCOCC1)c1ccc(O)c(O)c1,16µM*,-29%,22%,32µM*,-1%,4
O=C(NNS(=O)(=O)c1ccc(F)cc1)c1ccccc1,.,3%,6%,14µM*,4%,1
C[C@@H](/C=C/c1ccc2ccccc2c1)C1COC(=O)C[C@H]1O (some centres not stated),.,.,38%,-16%,.,.
CCNC(=O)Cn1c(-c2cccs2)cc2ccccc21,.,-2%,29%,-15%,.,.
Cc1ccc(NS(=O)(=O)c2ccc3c(c2)CCC(=O)N3)cc1F,.,.,.,-26%,.,.
COc1cc(NS(=O)(=O)c2ccc(NC(=S)NC(=O)/C=C/c3ccco3)cc2)ncn1,-9%,-35%,?,18µM*,?,-56*
CCOC(=O)[C@@H]1[C@H]2COc3ccc(Br)cc3[C@@H]2N2C(=O)N(c3ccc(Cl)cc3)C(=O)[C@@]12C,.,.,25%,-24%,-2%,0
CCCOc1ccc(C(=O)N(Cc2ccc(N(C)C)cc2)CC2CCCO2)cc1 (configuration not stated),.,40µM*,?,40µM*,.,.
Cc1ccc(-n2cccc2/C=C2/C(=N)N3C(=NC2=O)SN=C3S(C)(=O)=O)cc1,5%,45µM*,-24%,16µM*,?,-67*
CCCOc1ccc(CNC(=O)CCCN2C(=O)CSc3c2c(C)nn3-c2ccccc2)cc1,.,-22%,?,?,.,.
CCOC(=O)C1CCCN(CC(O)COCc2ccc3c(c2)OCO3)C1 (configuration not stated),?,56µM*,?,1µM*,7%,8
Cc1oc2ncn(CC(C)C)c(=O)c2c1C(=O)Nc1cc(F)ccc1F,.,9%[57.1 µM],-4%,-14%,.,.
O=C(Nc1ccc2cn[nH]c2c1)c1c(Cl)cccc1Cl,-4%,50µM*,1%,?,10%,-24
O=C(CNCc1cccc(Cl)c1)N1CCc2ccccc2C1,.,56µM*,-37%,20µM*,.,0
O=C1CC(c2ccco2)CC2=C1C(c1ccc(O)cc1)n1nc(C(F)(F)F)nc1N2 (configuration not stated),.,.,?,56µM*,.,.
CCOc1ccc(CCNC(=O)c2cc3c(s2)-c2ccccc2OC3)cc1OCC,.,6%,24%,?,.,.
Cn1c(-c2cnn(-c3ccccc3)c2N)n[nH]c1=S,-10%,-10%,39%,?,-11%,1
